From PubChem BioAssay AID861 (The Scripps Research Institute Molecular Screening Center, 2007)
Screen size: about 200,000 compounds; about 360 (0.18%) were called active. The full list was thinned out, with actives kept by preference. A number with no mark means an inactive call. No stated cut-off is given here; in the data, active means inhibition above about 25%; inactive means the rest.

biological target: Toll-like receptor 4 (Homo sapiens) + Myeloid differentiation primary response protein MyD88 (Homo sapiens) (UniProt O00206+Q99836); experiment: disruptors of TLR4 binding to MyD88 – cell-based, HeLa CL3-4, BLA complementation, FRET ratio, primary screen (AID 861); conditions: HeLa CL3-4 TLR4/MyD88 BLA complementation, at 8.4 µM, stronger effect = higher value;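 further: 0% = vehicle and 100% = reference inhibitor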
Sequence (O00206 whole entry, looked up): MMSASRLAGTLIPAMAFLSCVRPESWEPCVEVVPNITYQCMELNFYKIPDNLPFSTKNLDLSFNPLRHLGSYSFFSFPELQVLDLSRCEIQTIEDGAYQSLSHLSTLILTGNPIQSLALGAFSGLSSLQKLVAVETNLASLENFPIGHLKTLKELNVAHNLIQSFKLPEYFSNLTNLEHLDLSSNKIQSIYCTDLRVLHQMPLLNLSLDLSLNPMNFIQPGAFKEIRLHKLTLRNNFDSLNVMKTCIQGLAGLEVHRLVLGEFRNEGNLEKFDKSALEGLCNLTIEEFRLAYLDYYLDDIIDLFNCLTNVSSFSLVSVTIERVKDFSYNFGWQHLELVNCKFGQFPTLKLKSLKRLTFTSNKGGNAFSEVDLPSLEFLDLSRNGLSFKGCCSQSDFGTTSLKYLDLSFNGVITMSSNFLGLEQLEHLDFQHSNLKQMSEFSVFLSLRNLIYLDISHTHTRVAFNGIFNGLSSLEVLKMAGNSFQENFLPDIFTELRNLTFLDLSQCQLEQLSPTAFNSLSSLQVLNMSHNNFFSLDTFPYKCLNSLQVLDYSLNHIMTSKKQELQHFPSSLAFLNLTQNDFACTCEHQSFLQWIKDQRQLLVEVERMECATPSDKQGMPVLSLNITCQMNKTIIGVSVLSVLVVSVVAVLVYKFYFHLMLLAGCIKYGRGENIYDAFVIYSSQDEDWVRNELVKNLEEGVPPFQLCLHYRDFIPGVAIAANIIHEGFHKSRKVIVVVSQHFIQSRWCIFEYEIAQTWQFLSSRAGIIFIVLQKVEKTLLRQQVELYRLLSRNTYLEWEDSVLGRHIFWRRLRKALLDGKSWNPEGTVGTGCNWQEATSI
Sequence (Q99836 whole entry, looked up): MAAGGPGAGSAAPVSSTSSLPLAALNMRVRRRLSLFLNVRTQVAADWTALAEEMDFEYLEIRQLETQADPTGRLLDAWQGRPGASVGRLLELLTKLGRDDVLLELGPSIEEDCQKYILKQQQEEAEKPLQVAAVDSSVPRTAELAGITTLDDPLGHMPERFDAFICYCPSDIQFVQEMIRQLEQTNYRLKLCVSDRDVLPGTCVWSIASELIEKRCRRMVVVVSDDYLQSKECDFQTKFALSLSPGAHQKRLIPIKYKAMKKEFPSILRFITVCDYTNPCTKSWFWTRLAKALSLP

Compared with `CCOC(=O)Cc1csc(NC(=O)CSc2ccc(Br)cc2)n1`, `CCOc1ccc(NC(=O)CN(C)CC(=O)NC(C)c2ccccc2)cc1OCC` (stereo not drawn) is higher in inhibition: -6.41% for the first, -3.92% for the second.

Compared with `CNC(=O)c1ccsc1NC(=O)c1ccc(S(=O)(=O)N2CCOCC2)cc1`, `COc1cccc(OC)c1C(=O)NC(=S)Nc1ccc(N2CCOCC2)c(Cl)c1` is lower in inhibition: 0.17% for the first, -0.95% for the second.

Going from `Cc1ccc(Oc2cc(NC(=O)CCCn3nc(C)c([N+](=O)[O-])c3C)cc([N+](=O)[O-])c2)cc1` to `Cc1nnc(-c2ccc(Oc3ccc(C)c(C)c3)c([N+](=O)[O-])c2)o1`, the inhibition rises from -10.9% to 2.54%.

First: Nc1cc(C(F)(F)F)ccc1N1CCOCC1
Second: CC12CN(NC(=O)c3ccc(Cl)cc3)C3(C#N)CC1CCC23C (stereo not drawn)
The inhibition of the first is higher: 2.5% for the first, 1.1% for the second.

First: COc1ccccc1-c1nc(SC)n[nH]1
Second: COc1ccccc1CC(=O)Nc1ccc(F)cc1F
The inhibition of the first is higher: -2.94% for the first, -14.3% for the second.

First: CN(C)CCCCCN(C)Cc1cc2ccccc2o1
Second: CCN(CC)CCn1c(/N=C/c2cc(Br)ccc2O)nc2ccccc21
The inhibition of the first is lower: 6.13% for the first, 7.14% for the second.

First: Cc1nn(Cc2ccc(Cl)cc2)c(Cl)c1/C=N/NC(=O)CNc1ccccc1F
Second: O=C(Cn1nnc(-c2ccccc2)n1)N/N=C/c1ccc(-c2ccc(Cl)cc2)o1
The inhibition of the first is lower: -10.4% for the first, 8.21% for the second.

Going from `COc1ccc(/C=C2/C(=O)OCc3cc(OC)c(OC)cc32)c(OC)c1` to `C/C=C/c1ccc(OCCOc2ccc(C=O)cc2OC)c(OC)c1`, the inhibition rises from -8.99% to -6.21%.

Going from `Cc1cc(-c2csc(N)n2)c(C)n1Cc1ccccc1` to `COc1cc(C(=S)NCc2ccccc2)cc(Br)c1O`, the inhibition falls from 5.78% to -2.71%.

Going from `CC(C)(C)NC(=O)NC(=O)COC(=O)Cc1ccc(Cl)cc1Cl` to `CC(CC(=O)O)C(=O)c1ccc(Cl)c([N+](=O)[O-])c1` (stereo not drawn), the inhibition falls from 16.8% to 1.72%.

Going from `Cc1ccnc2nc(C(=O)OCC(=O)N(CC(C)C)CC(C)C)nn12` to `CCCn1nnc(NC(=O)COc2ccc(CC)cc2)n1`, the inhibition rises from -2.14% to 9.27%.

Compared with `C=CCN(CC=C)CCOc1ccccc1[N+](=O)[O-]`, `N/C(=N/O)c1cccn1Cc1ccccc1[N+](=O)[O-]` is lower in inhibition: 9.15% for the first, -3.45% for the second.

Compared with `COC(CNC(=O)Cn1ncc2ccsc2c1=O)OC`, `COC(=O)c1cc(C)sc1NC(=O)CC1Nc2ccccc2NC1=O` (stereo not drawn) is higher in inhibition: -15.6% for the first, 5% for the second.

Compared with `CCO/C=C1\C(=O)N(c2ccc(OCC)cc2)C(=O)c2ccccc21`, `O=C1CC(c2ccccc2)=NN1c1ccc([N+](=O)[O-])cc1` is higher in inhibition: 5.91% for the first, 7.06% for the second.

Going from `Cn1cccc1C(C#N)c1ccccc1C#N` (stereo not drawn) to `CC1=NN(c2ccccc2)C(=O)C1C(=O)c1ccc([N+](=O)[O-])cc1` (stereo not drawn), the inhibition falls from 2.41% to 1.28%.

Going from `O=C(Cc1ccccc1)NCc1ccc(F)cc1` to `O=C(NCCc1ccc(F)cc1)c1n[nH]c2ccccc12`, the inhibition rises from -9.59% to -4.67%.

Going from `CCOC(=O)CSc1nc(C)cc2c1C(=O)OC2` to `CCOC(=O)C1=C(CC)Nc2ccccc2N=C1N`, the inhibition falls from 8.27% to -10.4%.

Going from `O=C(CCCOc1ccccc1)NCc1ccco1` to `Cc1ccc(OCCCC(=O)NC(C)c2ccccc2)c(C)c1` (stereo not drawn), the inhibition falls from 9.17% to -0.61%.

Going from `O=C(c1ccc(F)cc1)c1cn(Cc2ccc(F)cc2)c2cc3c(cc2c1=O)OCCO3` to `COc1ccc(-c2onc(C)c2-c2ccc3c(c2)OCCO3)c(O)c1`, the inhibition rises from -6.89% to 1.48%.

Going from `CCCNC(=S)N1CCCC(c2nc3ccccc3[nH]2)C1` (stereo not drawn) to `CSC(=S)N/N=C/c1c[nH]c2ccccc12`, the inhibition falls from -4.57% to -16.8%.

First: Cc1cc(C)c[n+](-c2nc3ccccc3nc2[N-]S(=O)(=O)c2cccs2)c1
Second: COc1ccc(S(=O)(=O)N2CN(CCc3ccc(OC)c(OC)c3)c3nc4ccccc4nc32)cc1
The inhibition of the first is lower: -9.34% for the first, 3.83% for the second.

Going from `COc1ccc2cc(CCl)c(Cl)nc2c1` to `Cc1cc(C)cc(OCC(=O)NCc2cc(C)nc3ccccc23)c1`, the inhibition rises from 2.67% to 8.6%.

Going from `COc1cccc(OC)c1C(=O)Nc1ccc(Cc2ccncc2)cc1` to `COc1ccc(-c2nn(-c3ccccc3)cc2/C=N/Nc2ccccn2)cc1OC`, the inhibition falls from 13.9% to -3.61%.

Going from `S=c1[nH]nc(-c2ccccc2)n1/N=C/c1c[nH]c2ccccc12` to `Cc1cccc(C(=O)N2CCc3c([nH]c4ccccc34)C2CC(C)C)n1` (stereo not drawn), the inhibition falls from -1.22% to -16.4%.

First: O=C(NCc1ccc2c(c1)OCO2)c1ccc2c(c1)C(=O)N(CC1CCCO1)C2=O (stereo not drawn)
Second: CCCCN(CC)C(=O)c1ccc2c(c1)OCO2
The inhibition of the first is higher: 16.9% for the first, -2.02% for the second.

Going from `O=c1c2cc3c(=O)n(CC4CCCO4)c(=O)c3cc2c(=O)n1CC1CCCO1` (stereo not drawn) to `CCCCCCn1c(CN2CCCCC2)nc2c1c(=O)n(C)c(=O)n2C`, the inhibition rises from 0.88% to 3.83%.

First: COCCCNC(=O)C1CCC(CNS(=O)(=O)c2ccc(OC)cc2)CC1 (stereo not drawn)
Second: CSCCC(NS(=O)(=O)c1ccc2c(c1)oc(=O)n2C)C(=O)NC1CCCc2ccccc21 (stereo not drawn)
The inhibition of the first is lower: 3.23% for the first, 7.47% for the second.

First: O=c1cnnc(Nc2ccccc2F)[nH]1
Second: O=C(CO/N=C/c1ccccc1OC(F)F)NC1CCCC1
The inhibition of the first is lower: 6.52% for the first, 16.4% for the second.

Compared with `O=C(CNC1CCCCC1)NCC1(c2ccccc2)CCCC1`, `CCN(CC(=O)NC1CCS(=O)(=O)C1)S(=O)(=O)c1ccccc1` (stereo not drawn) is higher in inhibition: -4.02% for the first, 1.44% for the second.

`Cc1cc(C)n(CCNCc2c(C(=O)N3C[C@@H](C)O[C@@H](C)C3)nc3ccc(Cl)cn23)n1` showed an inhibition of -4.55%.

In the case of `C[n+]1ccc(/C=C/c2c[nH]c3ccccc23)cc1`, the inhibition was 35.4% (active).
With `O=C1c2cccc3c([N+](=O)[O-])ccc(c23)C(=O)N1CC1CCCO1` (stereo not drawn) the inhibition was 84.1% (active).
With `O=C1NC(=O)C2C1C(c1ccc([N+](=O)[O-])cc1)=NN2Cc1ccccc1` (stereo not drawn) the inhibition was 44.1% (active).
`CCCCCCCCn1c2c(c(=N)c3c1CCC3)CCCC2` was tested, and the inhibition was 28.8% (active).
